Where “and” joins values, the source holds several entries; their conditions need not be identical. Identical values can stand only once. Counter-ions that a name gives are not always drawn. ± gives the standard deviation of the averaged measurements. Whole data set: some 3,100 compounds, median “mean cytoplasmic OPP incorporation (global translation) relative to DMSO” near 100, cut for the lowest 2% near 56. The sample holds the lowest values, similar compounds and a random draw of the others, so the mix is not that of the screen.
The compounds below were run on U2OS (assay: mean cytoplasmic OPP incorporation (global translation) relative to DMSO (% of DMSO); higher = more protein synthesis). Conditions: 10 µM; 24 h.
Protocol: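 Primary image-based screen in U2OS cells: compounds at 10 uM for 24 h, then a 1 h o-propargyl-puromycin (OPP) pulse, click labelling, and high-throughput microscopy. Mean cytoplasmic OPP intensity and nuclei count were normalised to DMSO wells within each plate (DMSO = 100) and averaged over triplicate plates.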

Structure (SMILES) | mean cytoplasmic OPP incorporation
COc1cc(N2CCC(N)CC2)ccc1Nc1ncc(Cl)c(-c2c[nH]c3ccccc23)n1 | 36.5
CNC(=O)c1ccccc1Nc1nc(Nc2ccc(N3CCOCC3)cc2OC)ncc1Cl | 90.7 ± 4.2
CCOc1cc(N2CCC(O)CC2)ccc1Nc1ncc2c(n1)N(C)c1ccccc1C(=O)N2C | 110
O=C(/C=C/c1ccc(CN(CCO)CCc2c[nH]c3ccccc23)cc1)NO [LAQ824 (NVP-LAQ824, Dacinostat)] | 47.7
c1ccc2c(Cc3c[nH]c4ccccc34)c[nH]c2c1 [Diindolylmethane] | 93.7
OCc1c[nH]c2ccccc12 [Indole-3-carbinol] | 113
CC(C)C[C@H](NC(=O)N[C@H](C(=O)N[C@@H](CCC(N)=O)C(=O)N[C@@H](C)C=O)[C@@H]1CCNC(=N)N1)C(=O)O [Elastatinal] | 98.9
COc1cc(OC)c(C(=O)CCCCN2CCC3(CC2)NC(=O)NC3=O)cc1NS(=O)(=O)c1ccc(C(F)(F)F)cc1 | 129
CC1(C)CCC2=C(O1)c1ccccc1C(=O)C2=O | 110
CC1=CC(=O)c2ccccc2C1=O [Menadione] | 95.2
CC1(C)C(=O)NC2=C1C(=O)C(=O)c1ccccc12 | 59.6 and 42.6
c1cc2c(cc1C1CCCCC1)c1c3n2CCNC3CCC1 (centres undefined) [Tetrindole mesylate] | 129
C=C(C)[C@@H](CC=C(C)C)C[C@@]12C[C@@H](CC=C(C)C)C(C)(C)[C@@](CC=C(C)C)(C(=O)C(C(=O)c3ccc(O)c(O)c3)=C1O)C2=O [Garcinol] | 100
C[C@@H](NCc1cc(Br)cc2[nH]c(=O)c(=O)[nH]c12)P(=O)(O)O | 96.4
Cc1ccc(C(=O)Nc2cccc(C(F)(F)F)c2)cc1Nc1nc(-c2cccnc2)nc2c1cnn2C | 145
Cc1ccc(NC(=O)c2ccc(CN3CC[C@H](N(C)C)C3)c(C(F)(F)F)c2)cc1Nc1nccc(-c2cncnc2)n1 [Bafetinib (INNO-406)] | 118
Cc1ccc(C(=O)Nc2ccc(CN3CCN(C)CC3)c(C(F)(F)F)c2)cc1C#Cc1cnc2[nH]ncc2c1 [GZD824 Dimesylate] | 37.4
Cc1ccc(C(=O)Nc2ccc(CN3CCN(C)CC3)c(C(F)(F)F)c2)cc1C#Cc1cnc2cccnn12 | 32.7
O=C(Cc1ccccc1)Nc1cccc(C(=O)Nc2ccccc2C(=O)O)c1 | 106
S=c1ccss1 [1,2-Dithiole-3-thione] | 115
CC[C@H](C)[C@H](N)C(=O)N1CCSC1 [P32/98 hemifumarate salt] | 107

Structure (SMILES) | mean cytoplasmic OPP incorporation
O=C(/C=C/c1ccc2ccccc2n1)c1ccncc1 | 26.3
C=CC(=O)c1ccc2ccccc2c1 | 100
NC(=O)c1ccncc1 [Isonicotinamide] | 109
COc1cc2c(NC3CCN(C)CC3)nc(N3CCCN(C)CC3)nc2cc1OCCCN(C)C | 112
CCn1nnc2c(N3CCOCC3)nc(-c3ccc(NC(=O)Nc4ccc(C(=O)N5CCN(C)CC5)cc4)cc3)nc21 | 67.6
NC(=O)Nc1cc(-c2cccc(F)c2)sc1C(=O)N[C@H]1CCCNC1 | 25.1
NC(=O)Nc1sc(-c2ccc(F)cc2)cc1C(N)=O | 76.5 ± 9.7
Cc1c(C(=O)NC2CCCCC2)sc2nc3ccc(N)cc3n12 | 106
C[C@H]1O[C@@H](O[C@H]2[C@@H](O)C[C@H](O[C@H]3[C@@H](O)C[C@H](O[C@H]4CC[C@@]5(C)[C@H](CC[C@@H]6[C@@H]5C[C@@H](O)[C@]5(C)[C@@H](C7=CC(=O)OC7)CC[C@]65O)C4)O[C@@H]3C)O[C@@H]2C)C[C@H](O)[C@@H]1O [Digoxin] | 19
Oc1ccc(-c2nc3cc(O)cc(Br)c3o2)cc1 | 89.5
O=C[C@@H]1CCCN1C(=O)[C@@H]1CCCN1C(=O)OCc1ccccc1 [Z-Prolyl-prolinal] | 98
N#C/C(=C\c1ccc(O)c(O)c1)C(=O)NCCCCc1ccccc1 | 87.8
CCCCC[C@H](O)CC(=O)CCc1ccc(O)c(OC)c1 [Gingerol] | 102
NC(C(=O)O)c1cc(O)cc(O)c1 (racemic) | 107
N[C@@H](Cc1cc(I)c(O)c(I)c1)C(=O)O [3,5-Diiodo-L-tyrosine] | 100
O=[N+]([O-])c1ccc2c(c1)S(=O)(=O)C=C2 [Stattic] | 48.5
O=C1Nc2ccc([N+](=O)[O-])cc2C1=O [5-Nitroisatin] | 104
CS(=O)(=O)Nc1ccc([N+](=O)[O-])cc1Oc1ccccc1 [Nimesulide] | 97.3 ± 5.5
O=C(O)c1ccc(-c2ccc3cc(O)c(C45CC6CC(CC(C6)C4)C5)cc3c2)cc1 | 98.8
Cc1ccc(C(=O)c2cc(/C=C/C(=O)NO)n(C)c2)cc1 | 99.3
C1CCC(C(CC2CCCCN2)C2CCCCC2)CC1 (centres undefined) [Perhexiline maleate] | 53

Structure (SMILES) | mean cytoplasmic OPP incorporation
CNC(C)C1CCC(N)C(OC2C(N)CC(N)C(OC3OCC(C)(O)C(NC)C3O)C2O)O1 (centres undefined) [Gentamycin sulfate (Gentacycol)] | 107
NCC1CCN(c2nccc(-c3ccc4ccccc4c3)n2)CC1 | 88.3
C[C@H]1CC[C@@]2(OC1)O[C@H]1C[C@H]3[C@@H]4CC[C@@H]5C[C@@H](O[C@@H]6O[C@H](CO)[C@H](O)[C@H](O)[C@H]6O[C@@H]6O[C@H](CO)[C@@H](O)[C@H](O)[C@H]6O)CC[C@]5(C)[C@H]4CC[C@]3(C)[C@H]1[C@@H]2C [Timosaponin A-III] | 111
C=CC(=O)Nc1cccc(Oc2nc(Nc3ccc(N4CCN(C)CC4)cc3)ncc2Cl)c1 | 64.9
CNC(=O)c1nn(C)c2c1C(C)(C)Cc1cnc(Nc3ccc(N4CCN(C)CC4)cc3)nc1-2 | 89.3 and 44.9
C=CC(=O)Nc1cccc(Sc2nc(Nc3ccc(N4CCN(C)CC4)cc3)ncc2Cl)c1 | 57.4
O=C(NC[C@H](O)CN1CCc2ccccc2C1)c1ccnc(NC2CCC2)c1 | 107
NCCCCCCCCCCNS(=O)(=O)c1cccc2c(Cl)cccc12 [A-7 hydrochloride] | 115
CC(C)c1ccc(Cn2ccc3c4c(N)nc(NC5CC5)nc4ccc32)cc1 | 40.1
O=C(NCCN1CCCCC1)c1ccc(I)cc1 [N-[2-(Piperidinylamino)ethyl]-4-iodobenzamide] | 100
C[C@H](Cn1cnc2c(N)ncnc21)OCP(=O)(O)O [Tenofovir (Viread)] | 99.5
CC(C)n1nc(-c2cc3cc(O)ccc3[nH]2)c2c(N)ncnc21 [Torkinib (PP242)] | 52.5
CC(C)(C)n1nc(-c2cccc3ccccc23)c2c(N)ncnc21 [1-Naphthyl PP1] | 93
Cc1ccccc1-n1c(Cn2nc(-c3cccc(O)c3)c3c(N)ncnc32)nc2cccc(C)c2c1=O | 102
CC(C)n1nc(-c2ccc3oc(N)nc3c2)c2c(N)ncnc21 | 53.5 ± 16
CCO/C(O)=C1\C(C)=NC(c2ccccc2)=C(C(=O)OCc2ccc([N+](=O)[O-])cc2)C1C#Cc1ccccc1 (centres undefined) | 108
CC1=C(/C=C/C(C)=C\C=C\C(C)=C\C(=O)O)C(C)(C)CCC1 [9-cis Retinoic acid] | 96.4
Nc1ccc(CC(CC(=O)O)C(=O)O)cc1 [4-Amino-D, L-benzylsuccinic acid] | 104
CC(C)[C@@H](O)CC[C@@H](C)[C@H]1CC[C@H]2[C@@H]3CC=C4C[C@@H](O)CC[C@]4(C)[C@H]3CC[C@]12C [24(S)-Hydroxycholesterol] | 104
Cc1ccc2nc(NCCN)c3ncc(C)n3c2c1 | 56.1
Cc1ncc(-c2ccnc(Nc3ccc(S(C)(=O)=O)cc3)n2)n1C(C)C | 55.9

Structure (SMILES) | mean cytoplasmic OPP incorporation
Cc1ccnc(NS(=O)(=O)c2ccc(NC(=O)Nc3ccc(S(=O)(=O)Nc4nccc(C)n4)cc3)cc2)n1 | 96.2
Cc1nc(N)sc1-c1ccnc(Nc2ccc(N3CCOCC3)cc2)n1 | 93.4
C[C@]12CC[C@@H](O)C[C@@H]1CC[C@@H]1[C@@H]2CC[C@]2(C)C=CC[C@@H]12 [3a, 5a-Androstenol] | 97.3
Cn1cc(C2=C(c3cn(CCCSC(=N)N)c4ccccc34)C(=O)NC2=O)c2ccccc21 [Ro 31-8220 mesylate] | 62.4
CN(C)CCCn1cc(C2=C(c3c[nH]c4ccccc34)C(=O)NC2=O)c2ccccc21 | 90.7 and 79.3
Cn1cc(C2=C(c3cn(CCCSC(=N)N)c4ccccc34)C(=O)NC2=O)c2ccccc21 [Ro 31-8220 Mesylate] | 30.3
Cn1cc(C2=C(c3ccc(Cl)cc3Cl)C(=O)NC2=O)c2ccccc21 | 104 and 106
CC(=O)C1=C(O)C=C2Oc3c(C(C)=O)c(O)c(C)c(O)c3[C@]2(C)C1=O [Usnic acid] | 101
CC(=Nc1ccccc1N)c1c(C)cc(=O)n(O)c1O | 95.7
COc1cccc(-c2cc(NCc3ccc4c(c3)OCO4)nc(N)n2)c1 | 92.3
CNCCN1CCC(OCc2ccccc2)CC1 | 111
Nc1ccccc1NC(=O)CCCCCCC(=O)Nc1ccccc1 | 92.9
O=C(CCCCCCC(=O)Nc1ccccc1)NO [Vorinostat] | 41.9
O=C(CCCCCCC(=O)Nc1cccnc1)NO [Pyroxamide] | 65.9
CSCCC(C=O)NC(=O)C(CC(C)C)NC(=O)[C@H](CC(C)C)NC(C)=O (some centres undefined) [Calpain Inhibitor II (ALLM)] | 109
COC1CCC(C(=O)c2ccc3nc4c(cc3c2)CCCO4)CC1 (centres undefined) | 98.8
Nc1ncnc2c1c(-c1cnc3[nH]ccc3c1)nn2C1CCCC1 | 44.2
C=CC(=O)N1CCC[C@@H](n2nc(-c3ccc(Oc4ccccc4)cc3)c3c(N)ncnc32)C1 | 105 ± 2.3
N#CC[C@H](C1CCCC1)n1cc(-c2ncnc3[nH]ccc23)cn1 | 83.53 ± 0.64
COc1cccc(/C=N/N=C/c2cccc(OC)c2)c1 | 99.7
CC1=C(/C=C/C(C)=C/C=C/C(C)=C\CO)C(C)(C)CCC1 [13-cis-Retinol] | 90.9

Source: the supplement of paper PMC8183993
